Test systems include SK-MEL-2 melanoma; EKVX NSCLC; SN12C renal; UO-31 renal; TK-10 renal; ACHN renal; CAKI-1 renal; A498 renal; CCRF-CEM leukemia; MOLT-4 leukemia; RPMI-8226 leukemia; OVCAR-5 ovarian; OVCAR-4 ovarian; SK-OV-3 ovarian; IGROV1 ovarian; OVCAR-3 ovarian; HS 578T breast; NCI/ADR-RES ovarian; OVCAR-8 ovarian; SR leukemia.
Common to all, as to assay: NCI-60 one-dose screen, 48 h (100 = growth as untreated, 0 = no growth, -100 = all killed)
Holding throughout (settings): 10 µM unless noted

About 83,000 compounds went through this panel and 20% of them were active in at least one assay; those are over-represented in the sample as a whole.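 Cell lines were cultured in 96-well plates, exposed to a single compound concentration, and assessed for percent growth 48 hours later.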 Values without a mark were called inactive. Activity calls are given as the source filed them. How the source made its calls: active means growth percent below 10; inactive means the rest.

In the case of `COC(=O)c1ccc2nc(-c3cc4ccccc4n3C)n(CCCCOc3cc4c(cc3OC)C(=O)N3CCC[C@H]3C=N4)c2c1`, the growth with SK-MEL-2 melanoma was -40.3% (active); in the assay with EKVX NSCLC, 10.8%; in the assay on SN12C renal it was 3.64% (active); in the assay on UO-31 renal, -57.3% (active); with TK-10 renal, -17.7% (active); in the assay with ACHN renal, -5.96% (active). Further, the growth in the assay with CAKI-1 renal is -20.7% (active); in the assay with A498 renal it was -60.3% (active); in the assay with CCRF-CEM leukemia, -35.1% (active); in the assay with MOLT-4 leukemia, 3.44% (active); in the assay on RPMI-8226 leukemia, -32.9% (active); in the assay with OVCAR-5 ovarian, -1.18% (active). The growth with OVCAR-4 ovarian is -24% (active); with SK-OV-3 ovarian, 30.1%; in the assay with IGROV1 ovarian, -68.2% (active); with OVCAR-3 ovarian, -40.2% (active); with HS 578T breast, -62.5% (active); with NCI/ADR-RES ovarian it was 29.5%.

On to `COc1ccc2c(c1)C=CC(C#N)N2C(=O)c1ccccc1` (configuration not stated), for which the growth in the assay on SK-MEL-2 melanoma is 67.4%; with EKVX NSCLC, 49.8%; with SN12C renal, 38.4%; with UO-31 renal, 53%; in the assay with TK-10 renal it was 70.9%; with ACHN renal, 33.9%. Besides, the growth was 23.6% in the assay with CAKI-1 renal; -5.22% (active) with A498 renal; 15.2% in the assay on CCRF-CEM leukemia; 11.9% in the assay on MOLT-4 leukemia; 15.4% with OVCAR-8 ovarian; 47.1% in the assay on OVCAR-5 ovarian. The growth is 25.4% with OVCAR-4 ovarian; 43.5% with SK-OV-3 ovarian; -23.7% (active) in the assay on OVCAR-3 ovarian; 14.9% with HS 578T breast; 6.62% (active) in the assay on NCI/ADR-RES ovarian.

For the compound `COc1ccc(/C=c2\sc3n(c2=O)C2C(NN=3)N(C)C(=O)N2C)cc1` (configuration not stated), the growth is 39.6% in the assay with SK-MEL-2 melanoma; 56.7% in the assay on EKVX NSCLC; 42.3% in the assay with SN12C renal; 46.4% with UO-31 renal; 54.8% in the assay on TK-10 renal; 45% with ACHN renal. Moreover, the growth in the assay on CAKI-1 renal was 31.5%; with A498 renal it was -21.3% (active); in the assay with MOLT-4 leukemia, 26.5%; in the assay on SR leukemia, -10.6% (active); in the assay on RPMI-8226 leukemia, 20.3%; in the assay with OVCAR-8 ovarian, 35%. The growth in the assay with OVCAR-5 ovarian was 54.9%; with OVCAR-4 ovarian it was 51.2%; with IGROV1 ovarian, 40%; in the assay on OVCAR-3 ovarian, -3.86% (active); in the assay on HS 578T breast, 8.08% (active); in the assay on NCI/ADR-RES ovarian, 10.4%.

In the case of `COc1cccc2cc(-c3cc4ccccc4[nH]3)/c(=N/C(=S)Nc3ccccc3)oc12`, the growth is 91.5% with SK-MEL-2 melanoma; 87.3% with EKVX NSCLC; 80.6% with SN12C renal; 81.5% in the assay on UO-31 renal; 102% in the assay with TK-10 renal; 41.2% in the assay with ACHN renal. For the same compound, the growth in the assay on CAKI-1 renal was 41%; with A498 renal, 92.4%; in the assay with MOLT-4 leukemia it was 105%; in the assay on SR leukemia it was 104%; in the assay with RPMI-8226 leukemia, 131%; in the assay with OVCAR-8 ovarian it was 66.2%. In addition, the growth in the assay with OVCAR-5 ovarian is 89.6%; with OVCAR-4 ovarian, 40.7%; in the assay with IGROV1 ovarian, 58.1%; in the assay on OVCAR-3 ovarian, 80.5%; in the assay with HS 578T breast it was 25.1%; in the assay on NCI/ADR-RES ovarian it was 51.4%.

With `Cc1cc2c(C(C)C)c(O)c(O)c(C=NCCCCCCC(=O)O)c2c(O)c1-c1c(C)cc2c(C(C)C)c(O)c(O)c(C=NCCCCCCC(=O)O)c2c1O`, the growth is 28.5% in the assay on SK-MEL-2 melanoma; 27.7% in the assay with EKVX NSCLC; 35.7% in the assay with SN12C renal; 28.8% in the assay on UO-31 renal; 17.3% with TK-10 renal; 42.1% in the assay on ACHN renal. Besides, the growth with CAKI-1 renal was 63.3%; in the assay with A498 renal, 36.6%; with CCRF-CEM leukemia it was 18.1%; in the assay on MOLT-4 leukemia, 18.5%; in the assay with RPMI-8226 leukemia it was 10.1%; with OVCAR-5 ovarian, 55.9%. The growth with OVCAR-4 ovarian is 28.2%; with SK-OV-3 ovarian it was 63.7%; in the assay with IGROV1 ovarian, 28.6%; with OVCAR-3 ovarian, 25.8%; with HS 578T breast, 22.2%; with NCI/ADR-RES ovarian, 67.6%.

Consider `CCO/C=N/NC(=O)c1ccncc1`, for which the growth in the assay on SK-MEL-2 melanoma was 102%; with EKVX NSCLC, 102%; in the assay with SN12C renal, 111%; in the assay with UO-31 renal it was 98.9%; in the assay on TK-10 renal, 103%; with ACHN renal, 108%. The growth in the assay with CAKI-1 renal is 100%; in the assay with A498 renal it was 104%; with CCRF-CEM leukemia, 106%; with MOLT-4 leukemia, 107%; with OVCAR-8 ovarian, 108%; in the assay with OVCAR-5 ovarian, 103%. Besides, the growth in the assay on OVCAR-4 ovarian was 109%; in the assay on SK-OV-3 ovarian, 109%; in the assay on IGROV1 ovarian it was 108%; in the assay on OVCAR-3 ovarian, 106%; in the assay on HS 578T breast, 105%; in the assay on NCI/ADR-RES ovarian, 111%.

On to `CCN1C(=O)N(CC)C2Nn3c(s/c(=C\c4cccc(F)c4)c3=O)=NC21` (configuration not stated), for which the growth in the assay on SK-MEL-2 melanoma is 85.3%; with EKVX NSCLC, 79%; in the assay on SN12C renal, 79.6%; in the assay on UO-31 renal, 65.1%; in the assay on TK-10 renal, 109%; in the assay with ACHN renal, 66.7%. Also, the growth in the assay on CAKI-1 renal was 48.9%; with A498 renal, 46.1%; in the assay with MOLT-4 leukemia, 94.9%; in the assay on SR leukemia, 36.2%; in the assay with RPMI-8226 leukemia, 90.7%; in the assay with OVCAR-5 ovarian it was 86.8%. In addition, the growth in the assay on OVCAR-4 ovarian was 67.5%; in the assay on SK-OV-3 ovarian, 102%; in the assay on IGROV1 ovarian, 84.8%; in the assay on OVCAR-3 ovarian, 43%; in the assay with HS 578T breast, 75.5%; in the assay on NCI/ADR-RES ovarian, 30.6%.

With `C=CC(=O)N[C@H](/C=C/C(=O)OCC)Cc1ccc(-c2cc(Cl)cc(Cl)c2)cc1`, the growth was 90.4% in the assay with SK-MEL-2 melanoma; 91% in the assay with EKVX NSCLC; 88.6% in the assay with SN12C renal; 56.7% with UO-31 renal; 89.1% in the assay with TK-10 renal; 90.1% in the assay with ACHN renal. The growth in the assay on CAKI-1 renal is 79.4%; in the assay with CCRF-CEM leukemia it was 79.3%; with MOLT-4 leukemia, 74.3%; in the assay with SR leukemia it was 68.7%; in the assay with RPMI-8226 leukemia, 73.8%; with OVCAR-8 ovarian, 76.6%. In addition, the growth in the assay on OVCAR-5 ovarian is 95.5%; in the assay with OVCAR-4 ovarian, 83.6%; in the assay on SK-OV-3 ovarian, 94.6%; with IGROV1 ovarian it was 93%; with OVCAR-3 ovarian, 89.5%; in the assay with HS 578T breast, 94.8%. The growth with NCI/ADR-RES ovarian is 81.8%.

As to `CCN1C(=O)/C(=c2\sc3n(c2=O)C2C(NN=3)N(CC)C(=S)N2CC)c2ccccc21` (configuration not stated), the growth in the assay with SK-MEL-2 melanoma is 102%; in the assay with EKVX NSCLC, 96.9%; with SN12C renal, 99.4%; with UO-31 renal it was 81.2%; in the assay on TK-10 renal it was 133%; in the assay on ACHN renal it was 100%. Moreover, the growth in the assay with CAKI-1 renal was 76%; with A498 renal it was 91.5%; in the assay with MOLT-4 leukemia, 103%; in the assay with SR leukemia it was 91.8%; in the assay on RPMI-8226 leukemia it was 105%; in the assay with OVCAR-8 ovarian it was 100%. Also, the growth in the assay on OVCAR-5 ovarian is 107%; with OVCAR-4 ovarian, 88.7%; with IGROV1 ovarian it was 100%; with OVCAR-3 ovarian it was 103%; with HS 578T breast, 99.8%; in the assay with NCI/ADR-RES ovarian, 103%.

Source of the values: PubChem BioAssay (NCI).
